Inconclusive results are not listed. Values without a mark were called inactive. Activity calls are given as the source filed them. Calls come from the whole dose curve; as a rule, active = well fitted inhibition curve with a large enough effect; inconclusive = small, poorly fitted or top-dose-only effect; inactive = flat fitted curve, though single readings scatter.
assay: P-glycoprotein substrates identified in KB-8-5-11 adenocarcinoma cell line, qHTS therapeutic library screen (AID 1346987); details: KB-8-5-11 (P-gp overexpressing) viability, CellTiter-Glo, 72 h; series mostly up to 44.5 µM; activity change, negative = cytotoxicity: at the top concentration; note: nearly all actives have a fitted effect of over 65% in size
Outline: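 Human cervical adenocarcinoma KB-8-5-11 cells, selected in colchicine to over-express P-gp and assayed without it, were exposed for 72 h to titrated compounds. An ATP-based luminescent viability signal gave AC50.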
% is set by controls: 0 for no effect and ±100 for the full control effect.

Row | Structure (SMILES) | outcome | activity change, negative = cytotoxicity
1 | C[C@@H]1CC[C@]2(C(=O)O)CC[C@]3(C)C(=CCC4[C@@]5(C)C[C@@H](O)[C@H](O)[C@@](C)(CO)C5CC[C@]43C)C2[C@H]1C (stereo partly drawn) | inactive [at 17.3 µM] | 
2 | COc1cc2c(cc1OC)N1C(=O)C[C@@]34C=CC[N@+]5([O-])CC[C@H]2[C@H](CC3)[C@@]145 |  | 8.24%
3 | CCNC(=O)C1CC(F)(c2ccc(CN3CCCC3)c(F)c2)C1 (stereo not drawn) |  | 8.29%
4 | C=CC(C)(CC/C=C(\C)C(=O)OC)OC1OC(COC(=O)CC(C)(O)CC(=O)O)C(O)C(O)C1O (stereo not drawn) |  | 1.08% [at 17.3 µM]
5 | CC(NC(=O)c1ccccc1N)C(=O)O (stereo not drawn) |  | 5.71%
6 | C[C@@H]1C(=O)O[C@H]2[C@H]1CC[C@@]1(C)C(=O)C=C[C@@](C)(O)[C@H]21 |  | 6.32%
7 | C=C1CCC2C(C)(C)CC(O)CC2(C)C1CCC(C)CC(=O)O (stereo not drawn) |  | 6.03%
8 | CNC(=O)c1ccc2c(c1)CCO[C@H]2CCN1CCN(c2ccc(C(N)=O)cc2)CC1 | inactive | 
9 | CC(C)(CC(=O)N1CCCC1)NCC(=O)N1C[C@@H](F)C[C@H]1C#N | inactive | 
10 | Cc1cn2cc(CC(=O)N3CCC4(CC3)CN(Cc3ccc(-n5nccn5)cc3Cl)C4)nc2s1 |  | -24.5%
11 | CC1(O)CCC2C(C3C1CCC3(C)O)C2(C)C (stereo not drawn) | inactive | 
12 | CC1(C)CC[C@]2(C(=O)O[C@@H]3O[C@H](CO)[C@@H](O)[C@H](O)[C@H]3O)CC[C@]3(C)C(=CCC4[C@@]5(C)CC[C@H](O[C@H]6O[C@H](CO)[C@@H](O)[C@H](O[C@@H]7O[C@H](CO)[C@@H](O)[C@H](O)[C@H]7O)[C@H]6O)C(C)(C)C5CC[C@]43C)[C@@H]2C1 (stereo partly drawn) |  | 4.26% [at 9.29 µM]
13 | C=CCc1cc(OC)c(OC(C)C(O)c2ccc(O)c(OC)c2)c(OC)c1 (stereo not drawn) |  | -11.9%
14 | Cc1ccccc1N1CCN(S(=O)(=O)C[C@]23CC[C@H](C[C@@H]2NC(=O)[C@@H](N)CCS(C)(=O)=O)C3(C)C)CC1 |  | 5.06%
15 | C/C=C(/C)C(=O)OC1C(OC(C)=O)C23C(O)OC4(CCC5C6(C)CCC(OC7OC(C(=O)O)C(O)C(OC8OC(CO)C(O)C(O)C8OC8OC(C)C(O)C(O)C8OC8OCC(O)C(O)C8O)C7OC7OC(CO)C(O)C(O)C7O)C(C)(C)C6CCC5(C)C4(C)CC2OC(C)=O)C3CC1(C)C (stereo not drawn) | inactive [at 9.29 µM] | 
16 | C[C@]1(OC(=O)/C=C/c2ccccc2)C[C@@H](O)[C@]2(O)C=CO[C@@H](O[C@@H]3O[C@H](CO)[C@@H](O)[C@H](O)[C@H]3O)[C@@H]21 |  | 5.57% [at 17.3 µM]
17 | CC(C)(O)c1ccc2c(c1)C(=O)C[C@H]1[C@](C)(C(=O)O)CCC[C@]21C | inactive | 
18 | CC1(CO)CCCC2(C)C1C(OC(=O)c1ccccc1)CC1C(=O)OCC12O (stereo not drawn) | inactive | 
19 | CC1(C)CC[C@]2(C(=O)O)[C@H](O)C[C@]3(C)C(=CCC4[C@@]5(C)CC[C@H](O[C@@H]6OC[C@@H](O)[C@H](O)[C@H]6O)[C@@](C)(C(=O)O)C5CC[C@]43C)[C@@H]2C1 (stereo partly drawn) | inactive [at 17.3 µM] | 

Row | Structure (SMILES) | outcome | activity change, negative = cytotoxicity
20 | CC[C@@H]1C(=O)O[C@]23C=C[C@@H]4C(C(=O)OC)=CO[C@H](O[C@@H]12)[C@@H]43 |  | -10.6%
21 | Cc1cc(Cn2cnc3c2CC(C(=O)O)N(C(=O)C(c2ccccc2)c2ccccc2)C3)ccc1N(C)C (stereo not drawn) |  | 7.83%
22 | C[C@]12CCC[C@](C)(C(=O)O)C1CCC13CC(CO)C(CCC12)C3 (stereo partly drawn) | inactive | 
23 | CC1=C(CCC(C)O[C@@H]2O[C@H](CO)[C@@H](O)[C@H](O)[C@H]2O)C(C)(C)CC(O)C1 (stereo partly drawn) |  | 3.82%
24 | CC(=O)NCC1CN(c2ccc(-c3ccc(CNCc4cn[nH]n4)cc3)c(F)c2)C(=O)O1 (stereo not drawn) |  | -5.92%
25 | O=C(O)[C@H]1Cc2ccccc2CN1 |  | 6.15% [at 5.11 µM]
26 | COc1cc(Nc2nc3c(s2)CCCC3c2ccccc2)ccc1-n1cnc(C)c1 (stereo not drawn) |  | -10.2% [at 9.29 µM]
27 | C=C1[C@H](OC(C)=O)[C@H]2[C@@H](OC(=O)c3ccccc3)[C@@H](C)C[C@]2(O)[C@@H](OC(C)=O)[C@H](C)/C=C/C(C)(C)C(=O)[C@H](OC(C)=O)[C@H]1OC(C)=O |  | -9.96% [at 17.3 µM]
28 | OCC1OC(Oc2cc(O)cc(/C=C/c3ccc(OC4OC(CO)C(O)C(O)C4O)cc3O)c2)C(O)C(O)C1O (stereo not drawn) | inactive [at 17.3 µM] | 
29 | CC1(C)C(=O)CCC2(C)C1C(O)C=C1COC(=O)C12O (stereo not drawn) |  | -1.42%
30 | O=C1C[C@@]2(C(=O)N1)C(=O)N(Cc1ccc(Br)cc1F)C(=O)c1cccn12 | inactive | 
31 | CC(=O)N[C@H]1[C@H](O[C@H]2CC[C@]3(C)C4CC=C5[C@@H]6CC(C)(C)CC[C@]6(C(=O)O)[C@H](O)C[C@@]5(C)[C@]4(C)CC[C@H]3C2(C)C)O[C@H](CO)[C@@H](O)[C@@H]1O (stereo partly drawn) |  | -2.27% [at 17.3 µM]
32 | CCOC(=O)C(CCc1ccccc1)NC(C)C(=O)N1Cc2ccccc2CC1C(=O)O (stereo not drawn) |  | -4.76%
33 | O=C(NC/C=C/CN1CCN(c2cccc(Cl)c2Cl)CC1)c1ccc(-c2ccccn2)cc1 |  | -10.5%
34 | CCC[C@H](N[C@@H](C)C(=O)N1[C@H](C(=O)O)C[C@@H]2CCCC[C@@H]21)C(=O)O |  | -6.94%
35 | CC1(C)CC[C@]2(C(=O)O[C@@H]3O[C@H](CO)[C@@H](O)[C@H](O)[C@H]3O)CC[C@]3(C)C(=CCC4[C@@]5(C)C[C@@H](O)[C@H](O)[C@@](C)(CO)C5[C@H](O)C[C@]43C)C2[C@@H]1O (stereo partly drawn) | inactive [at 17.3 µM] | 
36 | C=Cc1ccc(O[C@@H]2O[C@H](CO[C@@H]3O[C@@H](C)[C@H](O)[C@@H](O)[C@H]3O)[C@@H](O)[C@H](O)[C@H]2O)cc1 | inactive [at 17.3 µM] | 
37 | COCC1OC(OC(C)(C)C2CCC3(C)C=C(C4CCC5C4(C)CC(O)C4OC(C(C)(C)O)CCC45C)CCC3O2)C(NC(C)=O)C(O)C1O (stereo not drawn) |  | 3.69% [at 17.3 µM]
38 | CC(=O)O[C@H]1C[C@@]2(C)[C@@H](CC[C@H]3[C@@]4(C)C=CC(=O)[C@@H](C)[C@@H]4[C@H](OC(C)=O)C(=O)[C@@]32C)/C1=C(\CCC=C(C)C)C(=O)O | inactive [at 17.3 µM] | 

Reference: PubChem BioAssay (NCATS)
